Read-out in test [1]: Pyruvate Dehydrogenase Kinase 4 (PDK4), PDK4 (gene 5166)
Description: LTEA_HepaRG_PDK4: Life Technologies and Expression Analysis (LTEA) Assay for Pyruvate Dehydrogenase Kinase 4 (PDK4) using HepaRG (AID 2283525). The following applies: mRNA level, 48 h; actives raise or lower the signal. An outline of the steps: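 HepaRG cells plated 48 h, then switched to serum-free induction medium and exposed in duplicate for 48 h to 8 half-log concentrations from 100 uM in 0.5% DMSO. PDK4 mRNA measured by qRT-PCR, normalized to ACTB, GAPDH and POLR2A; bidirectional fit versus DMSO.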

Read-out in test [2]: NAD(P)H dehydrogenase [quinone] 1 (NQO1), NQO1 (gene 1728)
The test can be described thus: LTEA_HepaRG_NQO1: Life Technologies and Expression Analysis (LTEA) Assay for NAD(P)H dehydrogenase [quinone] 1 (NQO1) using HepaRG (AID 2283526). The following applies: mRNA level, 48 h; actives raise or lower the signal. An outline of the steps: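 Differentiated HepaRG cells, plated 48 h and then switched to serum-free induction medium, were exposed in duplicate for 48 h to 8-point half-log concentrations up to 100 uM in 0.5% DMSO. mRNA measured by qRT-PCR, normalized to ACTB, GAPDH, POLR2A; bidirectional fit versus DMSO.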

Read-out in test [3]: succinate dehydrogenase complex iron sulfur subunit B (SDHB), SDHB (gene 6390)
Description: LTEA_HepaRG_SDHB: Life Technologies and Expression Analysis (LTEA) Assay for succinate dehydrogenase complex iron sulfur subunit B (SDHB) using HepaRG (AID 2283528). The following applies: mRNA level, 48 h; actives raise or lower the signal. A digest of the protocol: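 A human HepaRG culture in serum-free induction medium received test chemicals for 48 h over an eight-point range capped at 100 uM. SDHB expression change was quantified by qRT-PCR.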

Read-out in test [4]: Signal transducer and activator of transcription 3 (Homo sapiens) (UniProt P40763)
The test can be described thus: LTEA_HepaRG_STAT3: Life Technologies and Expression Analysis (LTEA) Assay for Signal transducer and activator of transcription (STAT3) using HepaRG (AID 2283529). The following applies: mRNA level, 48 h; actives raise or lower the signal. An outline of the steps:
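Differentiated HepaRG cells, serum-free induction medium, dosed 48 h in duplicate, 8 half-log concentrations from 100 uM in 0.5% DMSO. STAT3 mRNA by qRT-PCR, normalised to ACTB, GAPDH, POLR2A; bidirectional fit versus DMSO.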

Read-out in test [5]: sulfotransferase 2A1 (SULT2A1), SULT2A1 (gene 6822)
Description: LTEA_HepaRG_SULT2A1: Life Technologies and Expression Analysis (LTEA) Assay for sulfotransferase 2A1 (SULT2A1) using HepaRG (AID 2283531). The following applies: mRNA level, 48 h; actives raise or lower the signal. An outline of the steps: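 Cells were plated and cultured 48 h, switched to serum-free induction medium, then dosed in duplicate for 48 h (8 concentrations, max 100 uM). RNA was isolated and SULT2A1 expression measured by qRT-PCR; gain or loss of signal fitted relative to DMSO.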

Read-out in test [6]: Transforming Growth Factor (TGFA), TGFA (gene 7039)
Description: LTEA_HepaRG_TGFA: Life Technologies and Expression Analysis (LTEA) Assay for Transforming Growth Factor (TGFA) using HepaRG (AID 2283532). The following applies: mRNA level, 48 h; actives raise or lower the signal. A digest of the protocol: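 Differentiated HepaRG cells exposed 48 hours in serum-free induction medium, 0.5% DMSO vehicle, 8-point half-log series from 100 uM, in duplicate. TGFA mRNA by TaqMan qRT-PCR, normalised to ACTB, GAPDH, POLR2A; bidirectional fit versus DMSO.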

Read-out in test [7]: Transforming Growth Factor (TGFB1), TGFB1 (gene 7040)
Description: LTEA_HepaRG_TGFB1: Life Technologies and Expression Analysis (LTEA) Assay for Transforming Growth Factor (TGFB1) Transporter using HepaRG (AID 2283533). The following applies: mRNA level, 48 h; actives raise or lower the signal. An outline of the steps: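 Expression change of TGFB1 in human HepaRG cells is measured after a 48 h chemical exposure, up to 100 uM in 0.5% DMSO vehicle. Curves are fitted in both directions relative to the DMSO baseline.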

Read-out in test [8]: TIMP1, TIMP1 (gene 7076)
Description: LTEA_HepaRG_TIMP1: Life Technologies and Expression Analysis (LTEA) Assay for TIMP1 using HepaRG (AID 2283534).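 Further: TaqMan qRT-PCR signal normalized to ACTB GAPDH and POLR2A housekeeping genes.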 The following applies: mRNA level, 48 h; actives raise or lower the signal. A digest of the protocol:
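We dosed human liver HepaRG cultures for 48 hours with up to 100 uM test chemical and measured TIMP1 expression by qRT-PCR. Activity in either direction is fitted relative to the 0.5% DMSO vehicle.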

Read-out in test [9]: Tumor necrosis factor receptor 1 (TNFRSF1A), TNFRSF1A (gene 7132)
The test can be described thus: LTEA_HepaRG_TNFRSF1A: Life Technologies and Expression Analysis (LTEA) Assay for Tumor necrosis factor receptor 1 (TNFRSF1A) using HepaRG (AID 2283535). The following applies: mRNA level, 48 h; actives raise or lower the signal. An outline of the steps: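 Expression of TNFRSF1A in human HepaRG liver cells was measured by qRT-PCR 48 h after chemical dosing (maximum 100 uM). Bidirectional curve fitting used 0.5% DMSO as baseline.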

Read-out in test [10]: Thyroid Hormone Responsive (THRSP), THRSP (gene 7069)
Description: LTEA_HepaRG_THRSP: Life Technologies and Expression Analysis (LTEA) Assay for Thyroid Hormone Responsive (THRSP) using HepaRG (AID 2283536). The following applies: mRNA level, 48 h; actives raise or lower the signal. An outline of the steps: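 Differentiated HepaRG cells treated 48 h in serum-free induction medium with 8 half-log concentrations up to 100 uM (0.5% DMSO), duplicates. THRSP mRNA by TaqMan qRT-PCR normalised to ACTB, GAPDH, POLR2A; bidirectional fit versus DMSO.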

Read-out in test [11]: Cellular tumor antigen p53 (Homo sapiens) (UniProt P04637)
The test can be described thus: LTEA_HepaRG_TP53: Life Technologies and Expression Analysis (LTEA) Assay for Tumor Protein P53 (TP53) using HepaRG (AID 2283537). The following applies: mRNA level, 48 h; actives raise or lower the signal. An outline of the steps:
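Gain or loss of TP53 mRNA signal is scored relative to 0.5% DMSO after 48 h chemical treatment of HepaRG liver cells, tested in duplicate at eight half-log concentrations up to 100 uM.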

Read-out in test [12]: UDP glucuronosyltransferase (UGT1A1), UGT1A1 (gene 54658)
The test can be described thus: LTEA_HepaRG_UGT1A1: Life Technologies and Expression Analysis (LTEA) Assay for UDP glucuronosyltransferase (UGT1A1) using HepaRG (AID 2283538). The following applies: mRNA level, 48 h; actives raise or lower the signal. A digest of the protocol:
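Differentiated human HepaRG cells in serum-free induction medium were exposed in duplicate for 48 h to eight half-log concentrations up to 100 uM in 0.5% DMSO. UGT1A1 mRNA was quantified by TaqMan qRT-PCR, normalized to ACTB, GAPDH and POLR2A, and fitted bidirectionally against DMSO.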

Read-out in test [13]: UDP glucuronosyltransferase (UGT1A6), UGT1A6 (gene 54578)
The test can be described thus: LTEA_HepaRG_UGT1A6: Life Technologies and Expression Analysis (LTEA) Assay for UDP glucuronosyltransferase (UGT1A6) using HepaRG (AID 2283539). The following applies: mRNA level, 48 h; actives raise or lower the signal. An outline of the steps:
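Endpoint is UGT1A6 transcript induction or loss in a human liver cell line, quantified by TaqMan qRT-PCR 48 h after dosing. Concentrations ran from 100 uM downward in half-log steps in 0.5% DMSO; activity was fitted in both directions versus vehicle.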

Read-out in test [14]: X-box binding protein 1 (XBP1), XBP1 (gene 7494)
Description: LTEA_HepaRG_XBP1: Life Technologies and Expression Analysis (LTEA) Assay for X-box binding protein 1 (XBP1) using HepaRG (AID 2283540). The following applies: mRNA level, 48 h; actives raise or lower the signal. A digest of the protocol: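 Human HepaRG monolayers receive test chemical for 48 h across an eight-point half-log series starting at 100 uM. XBP1 mRNA gain or loss is scored against DMSO by qRT-PCR.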

The nature of test [15]: LTEA_HepaRG_LDH_cytotoxicity: Cytotoxicity Assessment in the Life Technologies and Expression Analysis (LTEA) Assay (AID 2283563; active means hit-call score of the fitted dose curve at least 0.9, where 1 is the maximum). A digest of the protocol: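 Human HepaRG hepatic cells are treated with test chemicals for 48 h at up to 100 uM in 0.5% DMSO. Cytotoxicity is scored from medium LDH against the vehicle control.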
The nature of test [16]: ATG_XTT_Cytotoxicity: Cytotoxicity Assessment in the Attagene TRANS-FACTORIAL HepG2 Assay (AID 2283584; active means hit-call score of the fitted dose curve at least 0.9, where 1 is the maximum;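 on AC50: XTT signal for cell number as viability in transfected HepG2 cells; cells exposed to compound for 24 h before reading; active means loss of viability signal versus DMSO baseline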). An outline of the steps:
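Transfect HepG2 with GAL4-UAS reporter units, dose compound, incubate 24 h, then measure viable cell number by XTT. Fit concentration response against DMSO baseline.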

A short description of test [17]: TOX21_p53_BLA_p2_viability: Viability Assessment in the Tox21 HCT-116 p53 Agonism Beta-lactamase Assay, Phase 2 (AID 2283591; active means hit-call score of the fitted dose curve at least 0.9, where 1 is the maximum;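 further: compound exposure lasted 16 h at 37 °C; actives lower the ATP signal meaning cytotoxicity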). An outline of the steps:
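HCT116 p53-bla cells, 4000/well, dosed after 5 h plating (217-fold dilution of DMSO stocks) and incubated 16 h at 37C. Viability taken as cellular ATP by CellTiter-Glo luminescence after 30 min RT; signal loss marks cytotoxicity.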

Test [18] addresses Cellular tumor antigen p53 (Homo sapiens) (UniProt P04637). The test can be described thus: TOX21_p53_BLA_p2_ratio: Tox21 HCT-116 p53 Agonism Beta-lactamase Assay, Ratio, Phase 2 (AID 2283592; active means hit-call score of the fitted dose curve at least 0.9, where 1 is the maximum). A digest of the protocol:
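An inducible beta-lactamase reporter in HCT116 cells signals p53 pathway activation. After 16 h chemical exposure at 37C, cells load CCF4-AM substrate for 2 h at room temperature; activity is the cleaved/uncleaved emission ratio relative to DMSO.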

A short description of test [19]: TOX21_p53_BLA_p3_viability: Viability Assessment in the Tox21 HCT-116 p53 Agonism Beta-lactamase Assay, Phase 3 (AID 2283593; active means hit-call score of the fitted dose curve at least 0.9, where 1 is the maximum;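 further: cells exposed to compound for 16 h before reading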). A digest of the protocol: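 HCT116 cells, 4000/well, dosed 5 h after plating by pin transfer (217-fold dilution from DMSO stock) and incubated 16 h at 37C, 5% CO2. Viability read as ATP luminescence with CellTiter-Glo after 30 min at room temperature.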

From PubChem BioAssay (EPA / NIEHS) come the findings set out here.

Where “and” joins values, the source holds several entries; their conditions need not be identical. Identical values can stand only once. Records with an inconclusive call do not appear. The source holds several records for some structures; these can differ, active in one and inactive in another. Calls of active or inactive are those of the source. How the source made its calls, unless noted: active means hit-call score of the fitted dose curve at least 0.9, where 1 is the maximum; inactive means score below 0.9.

Chain of Cellular tumor antigen p53 (Homo sapiens) (P04637 whole entry, looked up): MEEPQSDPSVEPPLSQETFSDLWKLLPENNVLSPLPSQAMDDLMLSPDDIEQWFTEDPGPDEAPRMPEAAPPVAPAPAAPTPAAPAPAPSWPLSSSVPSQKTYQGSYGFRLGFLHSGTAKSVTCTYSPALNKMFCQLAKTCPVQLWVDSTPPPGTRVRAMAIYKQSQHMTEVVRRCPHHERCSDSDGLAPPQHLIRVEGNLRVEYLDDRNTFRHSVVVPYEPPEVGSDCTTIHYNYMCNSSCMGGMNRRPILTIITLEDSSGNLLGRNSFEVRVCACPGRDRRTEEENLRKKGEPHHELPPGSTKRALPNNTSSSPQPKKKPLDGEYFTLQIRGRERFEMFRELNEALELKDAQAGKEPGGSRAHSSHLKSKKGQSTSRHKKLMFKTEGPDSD
Chain of Signal transducer and activator of transcription 3 (Homo sapiens) (P40763 whole entry, looked up): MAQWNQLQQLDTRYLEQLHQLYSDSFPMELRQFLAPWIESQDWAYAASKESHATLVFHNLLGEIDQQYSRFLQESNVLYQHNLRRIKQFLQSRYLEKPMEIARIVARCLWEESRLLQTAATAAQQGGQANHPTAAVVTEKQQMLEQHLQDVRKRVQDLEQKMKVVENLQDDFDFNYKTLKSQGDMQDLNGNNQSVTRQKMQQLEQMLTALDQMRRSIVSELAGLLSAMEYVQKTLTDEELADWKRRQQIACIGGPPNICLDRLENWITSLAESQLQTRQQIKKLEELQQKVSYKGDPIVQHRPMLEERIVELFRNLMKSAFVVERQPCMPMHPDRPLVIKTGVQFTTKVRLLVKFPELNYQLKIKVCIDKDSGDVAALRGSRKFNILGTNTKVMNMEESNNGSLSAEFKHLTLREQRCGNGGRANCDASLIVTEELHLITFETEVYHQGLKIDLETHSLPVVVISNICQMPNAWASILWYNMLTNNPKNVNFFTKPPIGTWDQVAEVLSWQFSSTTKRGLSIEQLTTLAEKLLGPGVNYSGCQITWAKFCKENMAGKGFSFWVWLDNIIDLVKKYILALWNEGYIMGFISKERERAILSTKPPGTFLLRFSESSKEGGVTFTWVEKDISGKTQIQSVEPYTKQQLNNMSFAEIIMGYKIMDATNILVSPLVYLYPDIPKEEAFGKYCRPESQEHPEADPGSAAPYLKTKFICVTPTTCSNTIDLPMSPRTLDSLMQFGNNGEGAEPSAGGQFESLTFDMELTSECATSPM

For the molecule `ClC1=C(Cl)C2(Cl)C3C(Cl)C(Cl)CC3C1(Cl)C2(Cl)Cl` (stereo not drawn), the molecule was called inactive in test [1], in [2], in test [3], in test [4], in test [5] and in test [6]. For the same molecule, the call in [8], in test [9], in [10], in test [11], in test [13] and in test [14] was inactive. Further, the call in test [15] and in test [19] was inactive. The AC50 (commonly the concentration giving half of the maximal activity seen) was 77 µM (active) in [7]; 2.81 µM (active) in test [12]; 157 µM (active) in test [16]; 50.8 µM (active) and 46 µM (active) in test [17]; 61.5 µM (active) and 80.2 µM (active) in [18]; 55.6 µM (active) in [19].
Regarding `CC(C)(C)OOC(C)(C)C`, the outcome in [1], in test [2], in test [3], in test [4], in test [5] and in [6] was inactive. Besides, the result in test [7], in test [9], in test [10], in test [11], in [12] and in test [13] was inactive. Besides, the molecule was classed as inactive in [14], in test [15], in test [16], in [17], in test [18] and in test [19].
Take `O=[N+]([O-])c1ccccc1`: the outcome in [1], in test [2], in test [3], in test [4], in test [5] and in test [6] was inactive. The call in test [7], in test [9], in test [10], in test [11], in [12] and in [13] was inactive. The molecule was called inactive in test [14], in [15], in [17], in [18] and in test [19].
As for `Nc1ccc2ccccc2c1`, the result in test [1], in test [2], in test [3], in test [4], in [5] and in test [6] was inactive. In addition, the molecule was classed as inactive in test [7], in test [9], in test [11], in test [13], in test [14] and in [15]. For the same molecule, the molecule was called inactive in [16], in test [17] and in test [18]. The AC50 in [10] was 9.29 µM (active); in [12], 18.8 µM (active).
Regarding `c1ccc2c(c1)Nc1ccccc1S2`, the outcome in test [1], in test [2], in test [3], in [4], in test [5] and in test [6] was inactive. The outcome in test [7], in test [9], in test [11], in test [13], in test [14] and in test [15] was inactive. Also, the call in [16], in test [17], in test [18] and in test [19] was inactive. Further, the half-maximal activity concentration (AC50) in [10] is 32.5 µM (active); in test [12] it was 50 µM (active).
For `CCCN(CCC)c1c([N+](=O)[O-])cc(C(C)C)cc1[N+](=O)[O-]`, the AC50 is 20.9 µM (active) in test [1]; 43.2 nM (active) in test [9]; 322 nM (active) in [11]; 1.85 µM (active) in test [12]; 1.17 µM (active) in [13]. The molecule was called inactive in test [2], in test [3], in test [4], in test [5], in test [6] and in [7]. In addition, the molecule was called inactive in test [10], in test [14], in [15], in test [16], in [17] and in test [18]. In addition, in test [19], the result was inactive.
